Holding throughout (assay): NCI-60 one-dose screen, 48 h (100 = growth as untreated, 0 = no growth, -100 = all killed)
For one assay, the system named is HCT-15 colon. To be noted: 10 µM unless noted.
The test system of a further assay is HT29 colon. To be noted: 10 µM unless noted.
A further assay has as its system SNB-75 CNS. The following applies: 10 µM.
The next assay concerns U251 CNS. To be noted: 10 µM unless noted.
In a further assay the test system is PC-3 prostate. To be noted: 10 µM unless noted.
A further assay concerns SK-MEL-5 melanoma. To be noted: 10 µM unless noted.
The next assay deals with UACC-62 melanoma. To be noted: 10 µM unless noted.
In a further assay the test system is LOX IMVI melanoma. To be noted: 10 µM unless noted.
In the next assay the test system is SK-MEL-28 melanoma. The following applies: 10 µM unless noted.
In another assay the test system is SK-MEL-2 melanoma. To be noted: 10 µM unless noted.
For a further assay, the system named is EKVX NSCLC. To be noted: 10 µM unless noted.
Another assay concerns SN12C renal. To be noted: 10 µM unless noted.
Another assay deals with UO-31 renal. The following applies: 10 µM unless noted.
Another assay relates to TK-10 renal. To be noted: 10 µM unless noted.
A further assay relates to ACHN renal. To be noted: 10 µM unless noted.
Another assay deals with CAKI-1 renal. The following applies: 10 µM unless noted.
The subject of the next assay is A498 renal. The following applies: 10 µM unless noted.
For the next assay, the system named is CCRF-CEM leukemia. To be noted: 10 µM unless noted.
In another assay the test system is MOLT-4 leukemia. The following applies: 10 µM unless noted.
A further assay concerns SNB-19 CNS. To be noted: 10 µM unless noted.

Compounds without any hit were thinned out: in the full panel of roughly 83,000, 20% have a hit.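 How to read the values: 0–100, growth inhibition (40 = 60% inhibited); 0, no net growth; -100 to 0, cell death (-40 = 40% of starting cells died; -100 = all dead).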 A number with no mark means an inactive call. Activity calls are given as the source filed them. How the source made its calls: active means growth percent below 10; inactive means the rest.

The values that follow come from PubChem BioAssay (NCI).

In the case of `C/C(=N/NC(=S)Nc1ccccc1)c1nc2ccc(Cl)cc2[nH]1`, the growth is 0.555% (active) in the assay on HCT-15 colon; -88.5% (active) in the assay on HT29 colon; -75.5% (active) with SNB-75 CNS; -44.2% (active) in the assay on U251 CNS; -47.7% (active) in the assay with PC-3 prostate; -97.3% (active) in the assay with SK-MEL-5 melanoma. Also, the growth in the assay with UACC-62 melanoma was -72.6% (active); in the assay with LOX IMVI melanoma it was -75.8% (active); in the assay with SK-MEL-28 melanoma, -96.6% (active); in the assay with SK-MEL-2 melanoma, -93.6% (active); in the assay on EKVX NSCLC, -23.6% (active); in the assay on SN12C renal it was -37.4% (active). Moreover, the growth was -35.5% (active) in the assay with UO-31 renal; -39.1% (active) in the assay with TK-10 renal; 7.65% (active) with ACHN renal; 9.36% (active) with CAKI-1 renal; -81.4% (active) with A498 renal; 1.46% (active) with CCRF-CEM leukemia. In the assay on MOLT-4 leukemia, the growth was -16.7% (active).
For `C=C1C(=O)O[C@H]2[C@H]1CC/C(Cn1cc(CNC(=O)/C=C/c3c[nH]c4ccccc34)nn1)=C\CC[C@@]1(C)O[C@@H]21`, the growth in the assay with HCT-15 colon was 94.4%; with HT29 colon, 92.4%; in the assay with SNB-19 CNS, 91.5%; with U251 CNS, 94.3%; with PC-3 prostate, 95.3%; with SK-MEL-5 melanoma, 83.8%. For the same compound, the growth is 87.6% in the assay with UACC-62 melanoma; 67.3% in the assay on LOX IMVI melanoma; 91.7% in the assay on SK-MEL-28 melanoma; 90.9% in the assay on SK-MEL-2 melanoma; 99.5% in the assay on EKVX NSCLC; 88.4% with SN12C renal. Besides, the growth in the assay with UO-31 renal was 92.6%; with TK-10 renal, 123%; in the assay with ACHN renal, 94%; in the assay with CAKI-1 renal, 88.9%; in the assay with A498 renal, 98.9%; with CCRF-CEM leukemia, 1.25% (active). Also, the growth with MOLT-4 leukemia is 89.5%.
In the case of `FC(F)(F)c1cccc(-c2cn3c(ccc4ccccc43)n2)c1`, the growth in the assay on HCT-15 colon was 90.9%; in the assay with HT29 colon, 102%; in the assay with SNB-19 CNS it was 100%; with U251 CNS it was 86.9%; in the assay on PC-3 prostate it was 83%; in the assay on SK-MEL-5 melanoma, 92.4%. In addition, the growth was 79.9% with UACC-62 melanoma; 90.1% with LOX IMVI melanoma; 115% with SK-MEL-28 melanoma; 102% in the assay on SK-MEL-2 melanoma; 85.4% with EKVX NSCLC; 97% with SN12C renal. Besides, the growth was 68.1% in the assay on UO-31 renal; 122% in the assay on TK-10 renal; 90.3% in the assay with ACHN renal; 71.4% in the assay with CAKI-1 renal; 94.9% in the assay with A498 renal; 105% in the assay with CCRF-CEM leukemia. Further, in the assay with MOLT-4 leukemia, the growth is 104%.
`Cc1c(C(=O)/C=C/c2csc3ccccc23)[n+](=O)c2ccccc2n1[O-]`: the growth was 48.7% in the assay with HCT-15 colon; 28.3% with HT29 colon; 73.7% in the assay with SNB-19 CNS; 40.2% in the assay with U251 CNS; 47.1% in the assay with PC-3 prostate; 79.5% in the assay with SK-MEL-5 melanoma. Besides, the growth in the assay on UACC-62 melanoma is 70.5%; in the assay with LOX IMVI melanoma, 34.1%; in the assay with SK-MEL-28 melanoma, 105%; in the assay with SK-MEL-2 melanoma, 95.3%; in the assay with EKVX NSCLC, 67.8%; with SN12C renal it was 78.7%. Moreover, the growth was 36.8% with UO-31 renal; 76.5% in the assay on TK-10 renal; 85% in the assay with ACHN renal; 17% with CAKI-1 renal; 118% in the assay with A498 renal; 51.9% in the assay on CCRF-CEM leukemia. The growth in the assay on MOLT-4 leukemia was 81.8%.
On to `CC(O)CN1CCCCC1` (stereo not given), for which the growth in the assay with HCT-15 colon was 107%; in the assay with HT29 colon, 92.3%; in the assay with SNB-19 CNS it was 100%; in the assay on U251 CNS, 99.6%; in the assay on PC-3 prostate, 102%; with SK-MEL-5 melanoma, 105%. Further, the growth in the assay on UACC-62 melanoma is 101%; with LOX IMVI melanoma, 101%; with SK-MEL-28 melanoma, 109%; with SK-MEL-2 melanoma it was 113%; in the assay on EKVX NSCLC it was 105%; in the assay with SN12C renal it was 96.8%. Moreover, the growth in the assay on UO-31 renal is 86.3%; in the assay on TK-10 renal, 110%; with ACHN renal it was 108%; with CAKI-1 renal it was 95.7%; in the assay with A498 renal it was 94.5%.
As for `COc1cc(-c2ncn(/C=C\C(=O)OC(C)C)n2)cc(C(F)(F)F)c1`, the growth with HCT-15 colon is 3.97% (active); in the assay on HT29 colon it was -14% (active); in the assay with SNB-75 CNS, -29.3% (active); in the assay on U251 CNS, 5.83% (active); with PC-3 prostate, 18.2%; with SK-MEL-5 melanoma, -38.4% (active). Also, the growth with UACC-62 melanoma is -10.9% (active); with LOX IMVI melanoma it was -73% (active); in the assay on SK-MEL-28 melanoma it was -18.3% (active); in the assay on SK-MEL-2 melanoma, -10% (active); in the assay on EKVX NSCLC, 43.6%; with SN12C renal it was 12.9%. Besides, the growth in the assay with UO-31 renal is 3.53% (active); in the assay on TK-10 renal, -8.8% (active); with ACHN renal it was 11.5%; with CAKI-1 renal, 14.3%; in the assay with A498 renal it was -53.8% (active); in the assay on CCRF-CEM leukemia, 11.5%. The growth in the assay on MOLT-4 leukemia was 2.48% (active).
As for `CC(C)C1=CC2=C(C=O)C[C@@H]3[C@](C)(CCC[C@@]3(C)C(=O)OCC#CCN3CCCC3)[C@H]2CC1`, the growth in the assay with HCT-15 colon is 60.9%; with HT29 colon, 18.5%; in the assay with SNB-19 CNS, 85.2%; with U251 CNS it was 56.1%; with PC-3 prostate, 54.9%; in the assay with SK-MEL-5 melanoma, 65.1%. In addition, the growth was 77.4% in the assay with UACC-62 melanoma; 91.9% in the assay on LOX IMVI melanoma; 96.8% with SK-MEL-28 melanoma; 94% with SK-MEL-2 melanoma; 98.2% in the assay on EKVX NSCLC; 83.7% with SN12C renal. Also, the growth is 61.6% with UO-31 renal; 93.6% in the assay on TK-10 renal; 97.3% with ACHN renal; 105% in the assay with CAKI-1 renal; 88.6% with A498 renal; 63.9% in the assay with CCRF-CEM leukemia. Further, the growth in the assay with MOLT-4 leukemia is 66.9%.
Consider `O=[N+]([O-])c1cccc(-c2nc3sccn3c2-c2ccnc(NCCCNS(=O)(=O)c3ccc(Cl)cc3)n2)c1`, for which the growth is 35.2% with HCT-15 colon; 56.4% in the assay with HT29 colon; 83.5% in the assay on SNB-19 CNS; 87.8% in the assay on U251 CNS; 28.1% with PC-3 prostate; -17.2% (active) in the assay on SK-MEL-5 melanoma. Besides, the growth is 7.02% (active) with UACC-62 melanoma; 35.4% in the assay on LOX IMVI melanoma; 66% in the assay on SK-MEL-28 melanoma; 45.3% with SK-MEL-2 melanoma; 50.9% in the assay on EKVX NSCLC; 53.8% in the assay on SN12C renal. Also, the growth in the assay on UO-31 renal was 22.2%; with TK-10 renal it was 117%; with ACHN renal, 47.8%; in the assay with CAKI-1 renal it was 43.8%; in the assay on A498 renal, 68%; with CCRF-CEM leukemia it was 16.7%. The growth with MOLT-4 leukemia is 13.7%.
